This is part of a sample that, as a whole, favours compounds with a hit. Of some 79,000 tested, about 15% had one in any assay. A number with no mark means an inactive call. Calls of active or inactive are those of the source. No stated cut-off is given here; in the data, active means growth inhibition above about 70%; inactive means the rest.
Experiments:
[1] = NCI Yeast Anticancer Drug Screen. Data for the rad50 strain (AID 155);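 further: 0% = growth of vehicle-only cultures of the same strain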; conditions: S. cerevisiae rad50 strain growth inhibition; at 50.0 µM; hits give high values
Summary of the method: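 Inhibition values express reduced yeast growth in compound-treated cultures relative to vehicle-treated controls.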

[2] = NCI Yeast Anticancer Drug Screen. Data for the mec2-1 strain (AID 157); conditions: S. cerevisiae mec2-1 strain, at 50.0 µM, hits give high values
Summary of the method: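 Each compound was tested on mec2-1 yeast, a strain altered in DNA damage repair or cell cycle control. Growth inhibition is reported relative to vehicle.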

[3] = NCI Yeast Anticancer Drug Screen. Data for the sgs1 mgt1 strain (AID 161);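 further: 0% = growth of cultures given vehicle only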; conditions: S. cerevisiae sgs1 mgt1 strain, at 50.0 µM, hits give high values
Summary of the method: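 Genetically altered yeast, compound exposure, growth inhibition relative to vehicle.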

[4] = NCI Yeast Anticancer Drug Screen. Data for the cln2 rad14 strain (AID 165);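 further: 0% = growth equal to vehicle treated cultures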; conditions: S. cerevisiae cln2 rad14 strain, at 50.0 µM, hits give high values
Summary of the method: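 Test compounds were added to cln2 rad14 yeast cultures; inhibition of growth was then determined by comparison with vehicle treatment.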

[5] = NCI Yeast Anticancer Drug Screen. Data for the bub3 strain (AID 167); conditions: S. cerevisiae bub3 mutant strain, at 50.0 µM, hits give high values
Summary of the method: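 Steps: expose the mutant yeast strain to compound; grow alongside vehicle-treated cultures; measure growth; express inhibition against the vehicle cultures.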

[6] = NCI Yeast Anticancer Drug Screen. Data for the mlh1 rad18 strain (AID 175); conditions: S. cerevisiae mlh1 rad18 strain growth inhibition; at 50.0 µM; hits give high values
Summary of the method: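 Inhibition values reflect reduced growth of mutant yeast versus vehicle-treated controls following compound exposure; the mutations affect DNA damage repair.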

SMILES | growth inhibition [1] | growth inhibition [2] | growth inhibition [3] | growth inhibition [4] | growth inhibition [5] | growth inhibition [6]
c1ccc(-c2ccc[n+](CC[n+]3cccc(-c4ccccn4)c3)c2)nc1 | 0.3% | -9.4% | -25.4% | -11.4% | -0.1% | 8.45%
Nc1ncn[nH]1 | -5.05% | 11.7% | -7.75% | 7.9% | 18.6% | -3.25%
CN(C)C(=O)Sc1ccc(S(=O)(=O)F)cc1[N+](=O)[O-] | 65.5% | 36.9% | 76.7% (active) | 42.5% | 34.4% | 34.6%
N#CN | -9.55% | -17.2% | 22.1% | -16.1% | -13.2% | -5.8%
CC(SC(C)C(=O)N/N=C/c1ccc(N(CCCl)CCCl)cc1)C(=O)N/N=C\c1ccc(N(CCCl)CCCl)cc1 (configuration not stated) | -0.45% | -0.55% | -6.05% | -10.7% | 5.05% | 26.1%
CC(=O)Nc1ccc([N+](=O)[O-])c(C(F)(F)F)c1 | -4.2% | -6.4% | 9.05% | 13.1% | -3.9% | 6.05%
[C-]#[O+].[C-]#[O+].[C-]#[O+].[C-]#[O+].[C-]#[O+].[C-]#[O+].[Fe].[Fe].c1ccc([P-]c2ccccc2[P-]c2ccccc2)cc1 (configuration not stated) | 8.7% | 26.9% | -11.3% | 26.9% | 12.6% | 18.7%
C#CCOC(N)=O | 1.05% | -15.1% | -7.65% | -18.6% | -14.8% | -17.6%
O=P(O)(NCCCl)NCCCl | -24.4% | -17.9% | -22.7% | -5.6% | -41.1% | -39.5%
OCC1CCCN2CCCCC12 (configuration not stated) | 1.2% | 0.35% | -4.2% | -39.1% | -20.4% | 7.35%
CC1NC1(c1ccccc1)n1ccnc1 (configuration not stated) | 13.4% | -18.1% | 5.8% | -14.5% | 11.4% | 3.4%
C=CC1CC=CCC1 (configuration not stated) | -7.1% | -5.2% | 9.15% | -25.2% | -0.55% | -11.9%
Cc1ccc(OP(=O)(Oc2ccc(C)cc2)Oc2ccc(C)cc2)cc1.Cc1ccc(OP(=O)(Oc2ccc(C)cc2)Oc2ccc(C)cc2)cc1.[Cl][Ni][Cl] | 23.5% | 35.8% | 29.4% | 4.2% | 38.4% | 59.3%
Cc1cccc(Cl)c1OP(=O)(Oc1c(C)cccc1Cl)Oc1c(C)cccc1Cl | -10.4% | -7.8% | -19.3% | -19.3% | 2.25% | -51.4%
CCC(=O)c1ccc(N)cc1 | 7.95% | 4.45% | 2.15% | -26.4% | -4.8% | 6.25%
O=C1NC(=S)NC(=O)C1=Cc1ccco1 | -4.55% | -19.9% | -17% | 27.6% | -11.2% | -19.6%
N[C@@H](Cc1ccc2oc3cc(=O)c4ccccc4c-3nc2c1)C(=O)O | 26% | 32.9% | 10% | 39.2% | 28.8% | 35%
O=[N+]([O-])c1ccc(OCCOCCOc2ccc(S(=O)(=O)F)cc2)c(Cl)c1 | 56.2% | 15.4% | 21.8% | 29.6% | 45.4% | 56.5%
CN(C)[C@@H]1C(=O)C(C(N)=O)=C(O)[C@@]2(O)C(=O)C3=C(O)c4c(O)ccc(Cl)c4[C@@](C)(O)[C@H]3C[C@@H]12 | -16.9% | 1.1% | 13.2% | -6.6% | -8.8% | -4.1%
C1CCN2CC34CC(CC5CCCN(C6CCCC3N6)C54)C2C1 (configuration not stated) | -19.5% | -43.1% | -22.1% | 10.7% | -36.3% | -99.8%
NC(=O)CCC(N)C(=O)O.[Cl-].[Cl-].[Cl-].[Cl-].[Pt+2] (configuration not stated) | -1.4% | -3.35% | -9.1% | 23.9% | 8.1% | 13%

SMILES | growth inhibition [1] | growth inhibition [2] | growth inhibition [3] | growth inhibition [4] | growth inhibition [5] | growth inhibition [6]
CN1C(c2cccnc2)=NCC12CCCC2 | -2.95% | -10.1% | 6.45% | -17.2% | -10.2% | -9.45%
CCCCCCNC1C=CCC1 (configuration not stated) | -5.75% | -2.55% | -10.9% | -15.6% | 5.15% | 4.25%
CCN(CC)P(=O)(N1CC1(C)C)N1CC1(C)C (configuration not stated) | 1.85% | 0.75% | 1.4% | 2.35% | -4.6% | 1.35%
CN(C)C(=S)Oc1cc(Cl)c(S(=O)(=O)F)cc1Cl | 99.5% (active) | 98.8% (active) | 99.2% (active) | 95.8% (active) | 99.2% (active) | 99% (active)
CC(=O)Nc1nc2c(ncn2C2OCC(OC(C)=O)C(OC(C)=O)C2OC(C)=O)c(=O)[nH]1 (configuration not stated) (tested in a mixture with another compound) | 4.1% | -4.35% | 2.65% | -6.9% | 6.1% | 6.95%
CC(=N/O)/C(C)=N\O | 21% | 14.8% | 5.7% | 13.4% | -0.4% | 40.3%
CCCCOP(=O)(CSCC)OCCCC | -6.2% | 0.1% | -16.6% | 16.2% | 14.9% | -1.4%
c1ccc2sc(SNC3CCCCC3)nc2c1 | -29.7% | -65.1% | -60.1% | -128% | 13.6% | 2.4%
COC(=O)C(O)(c1ccccc1)C1CCCC1 (configuration not stated) | 20.8% | -10.1% | -10.6% | 11.9% | 10.1% | -9.5%
COc1ccc2c(=O)c3ccccc3oc2c1CN(CCCl)CCCl | 19.9% | 16.4% | -5.2% | 13.2% | -3.1% | -8.25%
CC(C)=CCN=C(N)N | -9.15% | -51.1% | -17.3% | -8% | -37.1% | -28.7%
C[N+]1(C)C2CC(O)CC1C1OC12 (configuration not stated) | -4.35% | 5.15% | 1.45% | 2.85% | -3.75% | 4.45%
CC(=O)CCC(=O)O | -7.05% | 0.55% | -39.2% | 16.1% | -7.25% | -19.9%
CS(=O)(=O)c1ccc([As](=O)(O)O)cc1 | 5.7% | 0.1% | 20.6% | -34.1% | 5.2% | -11.8%
[CH3][Sb]1([CH3])([I])[CH2]CC[CH2]1 | -6.55% | -5.35% | -5.75% | -11.1% | 27.2% | 33.9%
OC(Cc1ccccn1)C(Cl)(Cl)Cl (configuration not stated) | -10.2% | -13.5% | -1.7% | -15.6% | 4.35% | 3.9%
CCOP(=O)(O)SP(=O)(O)OCC.[Zn+2] | -13.9% | -11.8% | -7% | 2.9% | -5.45% | -0.35%
F[C](F)(F)[Hg][c]1ccccc1 | 99.3% (active) | 99.7% (active) | 99.5% (active) | 98.8% (active) | 99.5% (active) | 99.3% (active)
CC(=O)Nc1cccc([As]=O)c1 (configuration not stated) | 11.5% | 2.75% | 9.95% | 7.6% | -10.8% | 19.1%
CC1=CC(=O)[C@@H](O)[C@]2(C)[C@H]3[C@@]4(O)OC[C@]35[C@H]([C@@H](C)[C@H]4O)[C@@H](O)C(=O)O[C@@H]5C[C@@H]12 | 41.8% | 9.7% | 36% | 30.2% | 15.2% | 35.9%
O=C1NC(=O)C2(c3ccccc3)CCN1C2=O (configuration not stated) | 1.35% | 4.6% | 1.8% | -7% | -12.2% | 10%
